Measured values from the supplement of paper PMC12636033.
± gives the standard deviation of the averaged measurements. Over roughly 33,000 sequences, “E-score (rank enrichment, -0.5 to 0.5)” has its median near -0.0043; the highest 2% begin near 0.24. Only a selection was taken, and the highest values are over-represented in it overall.

system: 2Sp-muMax20 (muMax20 with two 2,6-bis(methyl)pyridine Cys staples); experiment: PBM 8-mer E-score (E-score (rank enrichment, -0.5 to 0.5)); higher = stronger preferential binding
Protocol: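 Protein binding microarray (universal PBM chip covering all 10-mers in fixed probe flanks) with chemically synthesized human Max(13-93) bHLH-LZ analogs (not full-length Max) bearing noncanonical residues (hArg, Tha, Aib, Nle at 65) and aromatic Cys staples. Read-out per 8-mer (and its reverse complement): E-score (rank-based enrichment, -0.5 to 0.5) and Z-score of median probe intensity.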

Sequence | PBM 8-mer E-score
CACGCTCG | 0.245 ± 0.0082
AATAGTGA | -0.033 ± 0.029
ACCCCTCA | 0.158 ± 0.055
ACCTCCAC | -0.105 ± 0.0033
ATTTTGTG | 0.0633 ± 0.081
CTCGCGAC | 0.0452 ± 0.004
GTGCATCA | 0.0111 ± 0.045
AACATTAC | 0.169 ± 0.003
ATAACAGG | -0.0186 ± 0.03
AAGTACTT | 0.109 ± 0.032
CAATATAA | 0.152 ± 0.1
CATCTAGC | 0.114 ± 0.045
GATGCAGC | 0.0324 ± 0.041
TGTTAGAA | 0.125 ± 0.12
GCAATCCC | 0.107 ± 0.035
TCTTATAA | 0.193 ± 0.04
ATCACGCA | 0.00557 ± 0.0074
CCAATAAA | 0.211 ± 0.035
AAATAGAC | 0.257 ± 0.0069
CATATAAG | 0.168 ± 0.061
GGTACAAA | 0.0427 ± 0.053
CACGCGTA | 0.175 ± 0.043
ATGGATGC | 0.0345 ± 0.13
ATGGGGAA | 0.266 ± 0.018
AATAGTAA | 0.238 ± 0.06

Sequence | PBM 8-mer E-score
AATATAAG | 0.249 ± 0.07
AGCGCTAA | -0.0615 ± 0.022
CTCAAAGA | -0.106 ± 0.0065
ACGTGATC | 0.17 ± 0.081
CCATATAA | 0.0911 ± 0.065
CATATTGG | 0.251 ± 0.0054
TCATATAA | 0.227 ± 0.045
CCTCAGAG | -0.228 ± 0.044
ATGCATCG | 0.0497 ± 0.074
CATATTAG | 0.222 ± 0.025
AGATGTGA | 0.199 ± 0.019
AATTGGGG | 0.228 ± 0.06
AGAAACCG | -0.0327 ± 0.035
AGAATGCA | 0.0925 ± 0.055
AGGGCGGC | -0.0202 ± 0.17
CCCCGAAG | -0.126 ± 0.04
ACTATTAG | -0.00553 ± 0.16
ACATGTGG | 0.364 ± 0.031
CACGGATC | -0.305 ± 0.0061
AAATAGAT | 0.227 ± 0.023
AATATATA | 0.186 ± 0.0061
CATATATA | 0.277 ± 0.012
ACCATTCT | 0.0547 ± 0.046
AGGGTCTG | -0.168 ± 0.019
ACATGTGC | 0.283 ± 0.052

Sequence | PBM 8-mer E-score
CGGGACGA | -0.1379 ± 0.00041
ACCCCAAC | 0.2 ± 0.075
AATAGTAG | 0.0793 ± 0.083
CACATCCA | 0.103 ± 0.042
CACGCGAA | 0.0343 ± 0.011
AGAGTTGC | -0.124 ± 0.013
ATATTCAT | 0.299 ± 0.027
TGTCTGAA | 0.0107 ± 0.0037
CCTCCCCC | -0.0661 ± 0.021
CATAGTGA | 0.0514 ± 0.05
CTTAACAC | 0.164 ± 0.016
CTACTAGA | 0.05 ± 0.076
ATTTTCAC | 0.0326 ± 0.0074
TGTTTAAA | 0.278 ± 0.015
AGGGCTCG | -0.212 ± 0.027
CCTGGCTC | -0.193 ± 0.028
CTGTAAAA | 0.102 ± 0.0073
AATGATAT | 0.241 ± 0.01
GTATGTAA | 0.236 ± 0.055
GCTAACAA | -0.0747 ± 0.062
GCTAGTCA | 0.103 ± 0.052
GCCAGAAA | 0.0632 ± 0.035
TTATTAAA | 0.166 ± 0.054
CTATATCC | 0.169 ± 0.018
GTGTACAA | 0.198 ± 0.029

Sequence | PBM 8-mer E-score
ATGCAATA | 0.246 ± 0.0094
AACCCCAA | 0.249 ± 0.062
GGGGAAGA | 0.0842 ± 0.0073
CACATCTA | 0.258 ± 0.014
AGCATTAC | -0.0132 ± 0.0023
ATGCGGTC | -0.0281 ± 0.033
GCCACCCA | -0.126 ± 0.068
CTAAGTTA | 0.0843 ± 0.017
CCGTTCAA | 0.137 ± 0.026
TAGAATGA | 0.207 ± 0.064
AGTCCTTC | -0.195 ± 0.04
AAATGTAT | 0.0866 ± 0.053
AATATTAT | 0.246 ± 0.036
ATATTTAA | 0.334 ± 0.019
ACGCTTCA | 0.0519 ± 0.091
ATCATGAG | 0.0344 ± 0.13
GATCACAC | 0.153 ± 0.019
CGCCCTAC | -0.00866 ± 0.015
AAAAGGCC | 0.3 ± 0.0042
GAAGTCTA | 0.0975 ± 0.1
ATCTACCA | 0.119 ± 0.038
ATAGTAAA | 0.274 ± 0.033
CAAACATG | 0.157 ± 0.079
AACATGTA | 0.2242 ± 0.0011
AAATATAA | 0.255 ± 0.03

Sequence | PBM 8-mer E-score
CGCCCCCA | -0.198 ± 0.069
AGTCGCAA | 0.119 ± 0.018
AAATTATA | 0.301 ± 0.063
ACCTCCCA | -0.071 ± 0.0025
AATTTGGT | -0.00788 ± 0.03
TCGCCCAA | 0.0937 ± 0.081
AGATTGGC | -0.253 ± 0.0034
ATGTAAAA | 0.274 ± 0.016
AAAATTAA | 0.126 ± 0.057
GAATTATA | 0.19 ± 0.11
TGACACCA | -0.0859 ± 0.034
CCGCTGGA | -0.157 ± 0.04
TGGTATAA | 0.219 ± 0.019
CAAGAGCC | -0.0162 ± 0.036
CTCAATTA | 0.0912 ± 0.079
ATTTGTTG | 0.266 ± 0.034
TCGTGAAA | -0.115 ± 0.084
AAGTCAAA | 0.0188 ± 0.0089
CAGCATGG | 0.258 ± 0.074
CGTCGCGA | 0.00718 ± 0.059
CCACCCCC | -0.0899 ± 0.002
GCTATATA | 0.149 ± 0.013
CGAAGTGC | 0.0928 ± 0.034
CACCTCCG | -0.0614 ± 0.051
AATATATC | 0.239 ± 0.051

Sequence | PBM 8-mer E-score
TTACGTAA | 0.2354 ± 0.0003
CCTGGAGA | -0.136 ± 0.09
ATCTCACA | 0.141 ± 0.066
ACTCGGGC | -0.209 ± 0.095
AGAAGCGA | -0.0304 ± 0.05
CATATATG | 0.308 ± 0.036
CAATGACA | 0.128 ± 0.054
AGCATGAG | 0.121 ± 0.064
CGCCCCAG | 0.0339 ± 0.02
AACGCCTT | -0.0913 ± 0.021
ACCAAACC | 0.0152 ± 0.034
ATATGATA | 0.2602 ± 0.0017
CCATGTGC | 0.114 ± 0.025
TATAGTGA | 0.249 ± 0.048
ACGTGATG | 0.244 ± 0.0044
ATTATAAT | 0.169 ± 0.1
ACGAGGTC | 0.0484 ± 0.023
ACGAGCCT | -0.00942 ± 0.0098
CAAAATTA | 0.15 ± 0.063
CGTGACCA | 0.1 ± 0.098
AGGTGCGC | -0.139 ± 0.056
GATAGGGC | 0.081 ± 0.019
AGTAGAAA | 0.142 ± 0.006
ACTGAGAT | 0.0783 ± 0.12
AATTAAGA | 0.214 ± 0.0075

Sequence | PBM 8-mer E-score
CCGATAAG | -0.181 ± 0.034
ATTAGTCC | 0.0528 ± 0.12
ACGCACGT | 0.277 ± 0.0066
GGGCGTCA | 0.12 ± 0.063
ACGTGGAC | 0.208 ± 0.053
CGGTTACG | -0.19 ± 0.072
TATATAAA | 0.275 ± 0.019
ATATTCAC | 0.109 ± 0.072
ATTGTACA | 0.26 ± 0.016
AAAATAAC | 0.2 ± 0.041
GGCTCAAC | -0.0877 ± 0.06
AACATAAG | 0.0487 ± 0.042
ATTAGCTC | 0.0373 ± 0.031
CGTGATCC | -0.0859 ± 0.026
ATAACATG | 0.229 ± 0.027
GTGTGGAA | 0.118 ± 0.01
GACAGGTC | -0.12 ± 0.088
CATAATGA | 0.1647 ± 0.0015
AAAGCTGA | 0.285 ± 0.0073
CTAACTAA | 0.0344 ± 0.032
ACGATGGA | -0.164 ± 0.01
AATATGGC | 0.302 ± 0.044
